About 1,700 (3.3%) of roughly 52,000 compounds were called active. Cut-off read from the data, not from the text of the source: active = survival mostly below about 52% (no sharp cut-off); inactive = mostly above about 56%. This excerpt belongs to a sample that is enriched for actives.
test system: Wild type; assay: growth inhibition of S. aureus wild type versus tarO mutant, primary screen, teichoic acid synthesis inhibitors, RN4220, OD600 (AID 463173); conditions: S. aureus RN4220 wild type/DeltatarO growth, OD600, 18 h, hits give low values, screened at 18.75 µg/mL (by protocol)

Row | SMILES | survival
1 | CC(=O)c1ccc(S(=O)(=O)Nc2ccc(-c3ccc(N4CCCCCC4)nn3)cc2)cc1 | 83% (inactive)
2 | Fc1ccc(C(NCCc2ccc(Cl)cc2)c2nnc(-c3ccccc3Cl)o2)cc1 (centres undefined) | 11% (active)
3 | O=C(NCCc1ccccc1)C1CCN(c2ncnc3c2nc2n3CCCCC2)CC1 | -4% (active)
4 | CC1CCCN(c2nc3nonc3nc2Nc2cccc(Cl)c2)C1 (centres undefined) | 0% (active)
5 | Cc1ccc(Sc2ccc(N3CCCC(C(=O)Nc4ccc(Cl)cc4)C3)nn2)cc1 (centres undefined) | 71% (inactive)
6 | Cc1cc(C)c(NS(=O)(=O)c2ccc3c(c2)CC(C)N3C(=O)C2CCC2)c(C)c1 (centres undefined) | 64% (inactive)
7 | Cc1cn2c(=O)cc(COC(=O)c3ccc(NC(=O)C(C)Oc4ccccc4)cc3)nc2s1 (centres undefined) | 0% (active)
8 | Cc1ccccc1CN1C(=O)C(O)(CC(=O)c2cccc(Br)c2)c2ccccc21 (centres undefined) | 10% (active)
9 | COc1ccc(-c2cc(C(=O)O)n(Cc3ccccc3)n2)cc1 | 63% (inactive)
10 | CCNC(=O)c1ccc(CSc2nc3cccnc3n2Cc2ccc(OC)cc2)cc1 | -3% (active)
11 | CC(=O)c1ccc(N2CCN(S(=O)(=O)c3ccc(-c4cc(C(F)(F)F)on4)s3)CC2)cc1 | 72% (inactive)
12 | O=C(C1CCN(S(=O)(=O)c2cccs2)CC1)N1CCN(c2ccccc2F)CC1 | 142% (inactive)
13 | NC(=O)C1CCN(C(=O)c2ccc3c(c2)N(Cc2cccc(Cl)c2)C(=O)c2ccccc2S3(=O)=O)CC1 | 69% (inactive)
14 | COc1cccc(CNC(=O)c2ccc3c(c2)N(C)C(=O)C2CCCCN32)c1 (centres undefined) | 68% (inactive)
15 | CC(=O)c1ccc(NC(=O)Cn2cc3c(n2)CCCC3)cc1 | 82% (inactive)
16 | CCOC(=O)CC(=O)CSc1nc2ccccc2c(=O)n1CCc1ccc(S(N)(=O)=O)cc1 | 71% (inactive)
17 | COc1cccc(-c2nc(CS(=O)(=O)CC(=O)NCCc3ccc(Cl)cc3)c(C)o2)c1 | 78% (inactive)
18 | Cc1ccc(NC(c2nnc(-c3ccccc3)o2)c2ccccc2F)c(Cl)c1 (centres undefined) | 91% (inactive)
19 | CCc1nn(CC(=O)Nc2ccc(C)cc2C)c(=O)c2cc3sccc3n12 | 90% (inactive)
20 | Cc1cc(=O)c2c(o1)CC(C)(C)CC2=O | 110% (inactive)
21 | CCOC(=O)C1CCN(c2nc3ccccc3nc2Cl)CC1 | -26% (active)

Row | SMILES | survival
22 | COc1ccc(CNC(=O)CSc2nc(-c3ccc(OC)cc3)cc(C(F)(F)F)n2)cc1 | 93% (inactive)
23 | COc1ccc(Cl)cc1NCc1nnc2n1CCCCC2 | 0% (active)
24 | CCCCN1C(=O)C(O)(CC(=O)c2ccc(CC)cc2)c2cc(Br)ccc21 (centres undefined) | 2% (active)
25 | COCCCNC(=O)c1cc(-c2cccnc2)nc2ccccc12 | 118% (inactive)
26 | CCn1nnc2cc(C(=O)Nc3ccc(C)c(Cl)c3)ccc21 | 53% (inactive)
27 | CN(Cc1ccccc1)C(C(=O)NC1CCCCC1)c1ccc(Cl)cc1 (centres undefined) | 74% (inactive)
28 | CC(C)(C)C(=O)NCC(c1ccc2c(c1)OCO2)N1CCOCC1 (centres undefined) | -2% (active)
29 | O=c1c2ccccc2n(Cc2ccccc2F)c(=O)n1-c1cccc(F)c1 | 75% (inactive)
30 | Cc1ccc(C)c(S(=O)(=O)NCC(c2ccc(N(C)C)cc2)N2CCOCC2)c1 (centres undefined) | 73% (inactive)
31 | Cc1ccc(C2=NN(CC(=O)NCCCN(CC(C)C)CC(C)C)C(=O)CC2)cc1 | 84% (inactive)
32 | CCCCNC(=O)CSc1nc2cc3c(cc2c(=O)n1CCCC(=O)NCCc1ccc(OC)c(OC)c1)OCO3 | 129% (inactive)
33 | CN(C)CC(O)C1CCOC(C)(C)C1 (centres undefined) | 111% (inactive)
34 | CCCn1c(NCc2ccccc2C)nc2ccccc21 | 95% (inactive)
35 | Cc1ccc(Cl)cc1N1CCN(CCNC(=O)Nc2ccc(Cl)cc2)CC1 | -6% (active)
36 | CCOC(=O)CN(Cc1ccccc1)C(C(=O)NC1CCCCC1)c1ccc(OC)cc1 (centres undefined) | 20% (inactive)
37 | CCN1CCN(C(c2ccccc2F)c2c(O)cc(C)n(CCOC)c2=O)CC1 (centres undefined) | 45% (inactive)
38 | Cc1oc(-c2ccc(Cl)cc2)nc1CN1CCCC(C(=O)NCCc2ccc(Cl)cc2)C1 (centres undefined) | 86% (inactive)
39 | COc1ccc(CNC(=O)Cc2c(C(=O)O)c(C)cn2C)cc1 | 83% (inactive)
40 | COc1ccc(Br)cc1CNC(=O)c1nn(-c2ccc(C)cc2)c(=O)c2c1c1ccccc1n2C | 126% (inactive)
41 | CCCCn1c(CCCNC(=O)c2cccc(C)c2)nc2ccccc21 | 73% (inactive)
42 | Cc1nn(CC(=O)NCc2ccccc2Cl)c(=O)c2nn(-c3ccccc3)c(C)c12 | 130% (inactive)

Row | SMILES | survival
43 | O=C(NCCc1nc2ccccc2n1CCOc1ccc(Cl)cc1)C1CCCCC1 | 20% (inactive)
44 | COc1cccc(-c2nc(CS(=O)(=O)CC(=O)NCCc3ccc(OC)cc3OC)c(C)o2)c1 | 83% (inactive)
45 | CC(=O)Nc1c(C)nn(-c2ccccc2)c1N1CCC(C(=O)Nc2ccc(C)cc2Cl)CC1 | 71% (inactive)
46 | Cc1ccc(Cl)cc1N1CCN(C(=O)c2cn(C3CCCCC3)c(=O)c3c2c2ccccc2n3C)CC1 | 76% (inactive)
47 | O=C(COc1ccc(Cl)cc1)NCC(c1ccco1)S(=O)(=O)c1ccc(Cl)cc1 (centres undefined) | 78% (inactive)
48 | COc1ccc(-c2nc(CN3CCC(C(=O)NCCCOC(C)C)CC3)c(C)o2)cc1OC | 80% (inactive)
49 | C=CCN1C2=NCCCN2c2ccccc21 | 113% (inactive)
50 | CCN(CC)C(=O)c1sc2c(c1C)c(=O)n(-c1ccc(Cl)c(Cl)c1)c(=O)n2Cc1cc(=O)n2c(C)cccc2n1 | 0% (active)
51 | COc1ccc(N2CC3=C(C2=O)C(c2ccc(O)c(OC)c2)NC(=O)N3C)cc1 (centres undefined) | 71% (inactive)
52 | O=C(Nc1nnc(S(=O)(=O)N2CCc3ccccc32)s1)c1ccccc1Cl | 23% (inactive)
53 | COc1ccc(-c2nnn(CC(=O)N(CC3CCCO3)C(C(=O)NC3CCCCC3)c3cccs3)n2)cc1 (centres undefined) | 103% (inactive)
54 | O=C(COCc1cc(-c2ccco2)on1)Nc1cc(Cl)ccc1O | -2% (active)
55 | COc1ccc2sc(N)nc2c1 | 115% (inactive)
56 | Cc1nc2nc(SCC(=O)Nc3ccccc3Cl)nn2c(C)c1Cc1ccccc1 | -3% (active)
57 | Cc1cccc(C(=O)Nc2nc(-c3nnn(-c4cc(F)ccc4F)c3C)ns2)c1 | 133% (inactive)
58 | COc1ccc(-c2c3c(=O)n(C)c(=O)n(C)c3c3n2-c2ccccc2NC3c2ccc(O)cc2O)cc1 (centres undefined) | -8% (active)
59 | CCOc1ccc(CCNC(=O)c2cc3cc4ccc(OC)cc4nc3s2)cc1OCC | 101% (inactive)
60 | COc1cc(OC)cc(-c2nc(-c3cccc(C)c3)no2)c1 | -15% (active)
61 | CCc1ccc(Cn2c(CNS(=O)(=O)c3ccc(F)c(Cl)c3)nc3cccnc32)cc1 | -3% (active)
62 | Cc1nc2ccn(Cc3ccco3)c(=O)c2cc1C(=O)NCc1ccc(Cl)cc1 | 60% (inactive)
63 | Cc1cc(C)c(S(=O)(=O)NCCc2sc3nc(-c4ccc(F)cc4)nn3c2C)c(C)c1 | 63% (inactive)

Row | SMILES | survival
64 | O=C(C1CCCN(S(=O)(=O)c2ccc(Br)s2)C1)N1CCN(c2cccc(Cl)c2)CC1 (centres undefined) | 73% (inactive)
65 | Cc1ccc(NC(=O)Cn2cc(C#N)c3ccccc32)cc1 | 113% (inactive)
66 | CC(C)(C)c1ccc(C(=O)Nc2cc(-c3nc4ccccc4o3)ccc2Cl)cc1 | 2% (active)
67 | C=CCc1cccc2cc(-c3nc4ccc(C(=O)O)cc4[nH]3)c(=O)oc12 | 83% (inactive)
68 | CCOC(=O)c1cccc(NC(=O)c2ccc3snnc3c2)c1 | 84% (inactive)
69 | Cc1cccc(NC(=O)N2CCC(CN3CCCCCC3)CC2)c1C | 55% (inactive)
70 | COc1ccc(C(=O)n2nc(-c3ccc(Cl)cc3)nc2NCc2ccco2)cc1 | 99% (inactive)
71 | O=C(CCCCCn1c(=O)[nH]c2ccccc2c1=O)NCCc1ccccc1 | 92% (inactive)
72 | CCOC(=O)c1c(C)n(-c2ccccc2)c2ccc(OC(=O)c3cccc(Cl)c3)cc12 | 78% (inactive)
73 | CCCOC(=O)c1cccc(Nc2nc(C(=O)OCC)nc3ccccc23)c1 | 44% (inactive)
74 | CCN(CC)c1ccc(NC(=O)CCc2nc3cccnc3n2Cc2cccs2)c(C)c1 | 73% (inactive)
75 | CCCCCOc1ccccc1CN1C(=O)C(=O)c2cc(C)ccc21 | 105% (inactive)
76 | O=C(C1CCN(c2ncnc3c2nc2n3CCCCC2)CC1)N1CCN(c2ccc(F)cc2)CC1 | -3% (active)
77 | Cc1cccc(N2CCN(C(c3ccccc3)c3nnc(-c4ccccc4F)o3)CC2)c1C (centres undefined) | 43% (inactive)
78 | CSc1oc(-c2ccc(F)cc2)nc1S(=O)(=O)c1ccc(Br)cc1 | 54% (inactive)
79 | COc1ccccc1NC(=O)C(=O)NCC(c1ccc2c(c1)OCO2)N1CCN(C)CC1 (centres undefined) | 81% (inactive)
80 | Cc1cccc(-c2nc(CSCC(=O)N3CCN(c4ccccc4)CC3)c(C)o2)c1 | 18% (active)
81 | O=C(NCC1CCCCC1)C1CCCN1C(=O)NC1CCCCC1 (centres undefined) | 106% (inactive)
82 | O=C(Cn1c(=O)nc(-c2ccccc2)c2ccccc21)NCc1ccccc1Cl | 73% (inactive)
83 | CCOC(=O)C1NC(=O)CC1c1ccccc1 (centres undefined) | 99% (inactive)
84 | Cc1ccc(CNC(=O)CSc2nc3n[nH]c(C)c3c(=N)n2-c2cccc(C)c2)cc1 | 133% (inactive)
